# An excerpt weighted towards active compounds, which were near 3.6% of everything screened.
# Peg3 prom inh: Peg3 promoter-driven luciferase inhibitors, primary screen, cell-based, HeLa, luciferase luminescence | HeLa PEG-Prom luciferase reporter, overnight | inhibition, % at 20 µM | actives 1.7% (n = 360,000);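 active means inhibition of at least 50% at 20 µM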
# HSP90 inh: HSP90 inhibitors, primary screen, cell lysate, luminescence; Heat shock protein HSP 90 (rabbit reticulocyte lysate; luciferase refolding); Rabbit reticulocyte lysate, luciferase refolding luminescence, 3 h; inhibition, % at 5.6 µM; actives 0.91% (n = 290,000);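 active means inhibition above the screen-wide mean plus 3 SD, computed separately per campaign, cut at about 16% in these data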;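 further: 0% = DMSO wells and 100% = 60 µM geldanamycin wells; inhibitors lower the luminescence because luciferase stays unfolded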
# CF NFkB block: inhibitors of PAF-induced NF-kB signaling, primary screen, cell-based, GFP fluorescence, uHTS | KKLEB NF-kB-GFP reporter, GFP fluorescence overnight | inhibition, % at 5 µM | actives 0.86% (n = 360,000) | AID 588850, 2011;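 active means at least 50% inhibition at 5 µM, scaled per plate between neutral and stimulator controls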;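 further: PAF is a Pseudomonas aeruginosa culture filtrate used as stimulus; plate controls were PAF-stimulated DMSO wells for no effect and unstimulated DMSO wells for full effect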
# Mdm2 MdmX PPI: inhibitors of human Mdm2-MdmX association, primary screen, cell-based, luminescence, split luciferase, SaOS-2, uHTS; Protein Mdm4 (Homo sapiens) + E3 ubiquitin-protein ligase Mdm2 (Homo sapiens), …; SaOS-2 split-luciferase Mdm2/MdmX complementation; inhibition, % at 8 µM; actives 3% (n = 330,000); AID 485346, 2010;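 active means inhibition of at least 50% at 8 µM in the primary screen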
# Target sequence (O15151 whole entry, looked up): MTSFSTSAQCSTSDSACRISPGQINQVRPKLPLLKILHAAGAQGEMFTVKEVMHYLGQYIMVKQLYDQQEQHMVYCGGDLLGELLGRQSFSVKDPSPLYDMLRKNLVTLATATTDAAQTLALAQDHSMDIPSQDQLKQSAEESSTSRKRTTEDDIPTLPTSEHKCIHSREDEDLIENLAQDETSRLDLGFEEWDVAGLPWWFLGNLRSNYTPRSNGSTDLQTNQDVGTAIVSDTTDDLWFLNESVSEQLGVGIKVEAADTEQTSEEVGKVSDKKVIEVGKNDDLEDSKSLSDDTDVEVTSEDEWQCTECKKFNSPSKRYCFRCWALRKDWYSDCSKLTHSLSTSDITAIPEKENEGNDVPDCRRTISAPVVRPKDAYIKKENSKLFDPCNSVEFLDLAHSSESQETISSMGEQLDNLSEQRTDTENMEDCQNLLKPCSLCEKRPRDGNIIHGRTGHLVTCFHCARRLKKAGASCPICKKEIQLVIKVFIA
# Target sequence (Q00987 whole entry, looked up): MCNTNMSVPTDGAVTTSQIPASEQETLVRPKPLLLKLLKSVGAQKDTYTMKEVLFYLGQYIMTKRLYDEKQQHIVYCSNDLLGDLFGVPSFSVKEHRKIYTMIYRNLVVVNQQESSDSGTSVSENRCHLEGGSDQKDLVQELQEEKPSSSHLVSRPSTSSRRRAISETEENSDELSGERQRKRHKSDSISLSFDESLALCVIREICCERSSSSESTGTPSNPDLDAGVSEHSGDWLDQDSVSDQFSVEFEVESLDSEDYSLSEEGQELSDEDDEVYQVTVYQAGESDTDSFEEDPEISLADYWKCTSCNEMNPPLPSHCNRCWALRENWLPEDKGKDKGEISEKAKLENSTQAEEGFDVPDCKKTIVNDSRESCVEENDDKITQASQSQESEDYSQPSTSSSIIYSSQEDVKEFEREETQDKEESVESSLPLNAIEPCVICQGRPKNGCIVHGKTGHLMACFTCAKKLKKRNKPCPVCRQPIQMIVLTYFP
# LGR2 antag: inhibitors of bursicon-induced LGR2 CRE-luciferase signal, primary screen, cell-based, HEK293, CRE-luciferase reporter, bursicon stimulation; Drosophila bursicon receptor LGR2 (rickets); AID 720647, 2013; bursicon-stimulated, 4 h; inhibition, % at 9.99 µM; actives 0.35% (n = 380,000);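 active means drop in luminescence signal, shown as inhibition above about 50% in the replicate tests, limit read from the data, passing the limit was not always enough; inconclusive means probably only some replicates passing the limit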;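 further: agonist challenge used bursicon conditioned medium at about half maximal strength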
# KKLEB cytotox: cytotoxicity in KKLEB CF airway cells, primary screen, cytotoxicity control for CF NF-kB inhibitor project, cell-based, uHTS, fluorescence assay plates; KKLEB CF airway cells viability, ATPlite luminescence, overnight; hits give low values; cells stimulated with P. aeruginosa culture filtrate; activity change (cytotoxicity), % at 5 µM; actives 0.36% (n = 360,000); AID 602141, 2011;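 active means corrected activity change at or below -50% at 5 µM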
# Mdm2-MdmX conf: Mdm2-MdmX complex disruptors, retested hits, confirmation, luminescence, single concentration; inhibition, % at 8 µM; AID 489028, 2010; Mdm2-MdmX binding, luminescent assay; shares compounds with Mdm2 MdmX PPI; actives 55% (n = 10,000); in the data active means inhibition above about 40%
# FLuc counter: full-length luciferase signal inhibition, confirmation, counter-screen for Mdm2/MdmX interaction inhibitor project, cell-based, single concentration, SaOS-2. AID 504607, 2011. SaOS-2 full-length luciferase counterscreen, luminescence. inhibition, % at 8 µM. actives 77% (n = 6,200). shares compounds with Mdm2 MdmX PPI;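 active means mean inhibition at 8 µM reaching about 37%, which flags the compound as non-specific, limit read from the data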;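 further: p53-null SaOS-2 cells with luciferase driven by a doxycycline-inducible promoter; compound on cells about two nights before reading with doxycycline added after day one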
# * marks the source's active call; other numbers are inactive results; ? = inconclusive; . = not tested or not shown.
SMILES,Peg3 prom inh,HSP90 inh,CF NFkB block,Mdm2 MdmX PPI,LGR2 antag,KKLEB cytotox,Mdm2-MdmX conf,FLuc counter
C[C@H]1CN([C@@H](C)CO)C(=O)c2cccc(NS(C)(=O)=O)c2O[C@H]1CN(C)S(=O)(=O)c1cn(C)cn1,.,.,.,.,17,.,.,.
COc1ccc(-c2cc(=O)n(-c3ccc([N+](=O)[O-])cc3)[nH]2)cc1,-25,-7,37,55*,-35,-19,13,.
C/C=C/c1ccc([C@H]2[C@@H](CO)N(S(C)(=O)=O)C23CN(C(=O)CC)C3)cc1,.,.,.,.,-11,.,.,.
Cc1ccc(NC(=O)c2cc([N+](=O)[O-])ccc2N2CCOCC2)cc1S(=O)(=O)N1CCOCC1,9,0,-5,19,-9,-7,.,.
CCOc1ccc(/C=C/C(O)=C2/C(=O)N(C)C3(C)CC2c2ccccc2O3)cc1OC (stereo not drawn),40,3,47,67*,38,-14,69*,41*
CC(C)NC(=O)N(C)C[C@@H]1OCCCC[C@@H](C)Oc2ccc(NC(=O)C3CCCCC3)cc2C(=O)N([C@H](C)CO)C[C@@H]1C,.,.,.,.,-10,.,.,.
Cc1noc(C)c1S(=O)(=O)Nc1ccc2c(c1)CC(=O)N([C@H](C)CO)C[C@H](C)[C@@H](CN(C)C)O2,.,.,.,.,1,.,.,.
COc1ccc(NS(=O)(=O)c2cc(NC(=O)c3ccco3)ccc2N2CCCCC2)cc1,40,2,25,60*,0,-10,40,60*
NS(=O)(=O)c1ccc(N2N=C(c3ccccc3)CC2c2ccccc2Br)cc1 (stereo not drawn),33,.,38,52*,9,-6,17,.
O=C(Nc1ccc(C(O)(C(F)(F)F)C(F)(F)F)cc1)c1ccc(Cl)c([N+](=O)[O-])c1,58*,0,0,55*,-5,-1,28,.
CO[C@H]1CN(C)C(=O)c2ccc(NC(=O)C3CC3)cc2OC[C@@H](C)NC[C@@H]1C,.,.,.,.,-10,.,.,.
CSc1nnc([C@@H]2CCCN2C(=O)OC(C)(C)C)o1,-4,3,-5,0,-7,-2,.,.
Cc1ccc(C)c(NS(=O)(=O)c2ccc(-c3cnc(C4CC4)o3)cc2)c1,20,2,48,71*,-19,-8,55*,81*
CCOC(=O)/C=C/C(=O)Nc1ccc(S(=O)(=O)Nc2c(C)cc(C)cc2C)cc1,47,-2,-38,50*,17,-15,28,.
O=C(COc1cc2oc(=O)c3c(c2cc1Cl)CCC3)Nc1ccc(CN2CCOCC2)cc1,19,0,-12,52*,4,-3,19,.
O=C1c2ccc3c4c(ccc(c24)C(=O)N1c1cccc(O)c1)C(=O)N(c1cccc(O)c1)C3=O,22,8,51*,65*,-3,-11,47*,1
C=CCC[C@H](Cc1ccc(F)cc1)C(=O)OC[C@@H](NC(=O)[C@@H](CC=C)CC(=O)N(CCO)Cc1ccccc1)C(C)(C)C,27,.,4,50*,17,-6,15,.
CC(Oc1ccc(Br)cc1)C(=O)Nc1nc(-c2ccccn2)cs1 (stereo not drawn),40,4,15,80*,17,-11,71*,35
COc1ccc2c3c(n(C)c2c1)[C@@H](CO)N(C(C)=O)CC31CCN(S(=O)(=O)c2ccccc2)CC1,.,.,.,.,0,.,.,.
CCC(=O)N[C@@H]1CC[C@H](CCNC(=O)Nc2ccc(F)cc2)O[C@H]1CO,.,.,.,.,-10,.,.,.
COc1cc2nc(SCC(=O)c3ccc(Br)cc3)n3nc(C)nc3c2cc1OC,24,-1,-20,65*,10,-2,19,.
COc1cccc(-c2ccc([C@@H]3[C@@H](CO)N4CCCCN(C(=O)NC(C)C)C[C@@H]34)cc2)c1,.,.,.,.,-4,.,.,.
NCC[C@@H]1CC[C@@H](NC(=O)C2CCCCC2)[C@H](CO)O1,.,.,.,.,-1,.,.,.
O=C(CCN1CCN(C(c2ccccc2)c2ccccc2)CC1)N/N=C/c1ccc(O)cc1O,28,1,-7,60*,12,6,69*,37*
COc1cc(C(=O)N/N=C(\C)c2ccccn2)cc(OC)c1OC,58*,2,-1,77*,2,15,25,.
SMILES,Peg3 prom inh,HSP90 inh,CF NFkB block,Mdm2 MdmX PPI,LGR2 antag,KKLEB cytotox,Mdm2-MdmX conf,FLuc counter
CCOc1ccc(-c2cc(C(=O)Nc3ccc4c(c3)OCCO4)c3ccccc3n2)cc1,-69,-2,10,50*,.,-10,40*,97*
O=C(NNC(=O)C12CC3CC(CC(C3)C1)C2)c1ccccc1O,7,.,-8,53*,15,-7,17,.
COC(=O)c1ccc2nc(Nc3nc4c(F)cc(F)cc4s3)sc2c1,75*,77*,38,88*,.,-20,37,.
COc1ccc(CCN(C)C(=O)c2cc(-c3ccccc3)nc3ccccc23)cc1OC,-5,-8,9,12,-18,6,.,.
COc1ccccc1-c1c(C)c(C)nc(N)c1C#N,11,1,8,21,.,-8,.,.
COC(=O)c1[nH]c2ccc(Br)cc2c1NC(=O)CN1CCCc2ccccc21,20,2,14,53*,.,-28,26,.
Cc1cccn2c(=O)nc(SCC(=O)N3N=C(c4cccs4)CC3c3ccc(F)cc3)nc12 (stereo not drawn),28,.,-22,51*,7,1,51*,71*
C[C@@H]1CCCCO[C@@H](CN(C)C(=O)CCC(F)(F)F)[C@H](C)CN([C@H](C)CO)C(=O)c2cc(NC(=O)c3ccncc3)ccc2O1,.,.,.,.,0,.,.,.
O=C(Nc1nc2ccccc2[nH]1)c1cccs1,-215,9,-32,-80,15,-11,.,.
COc1ccc(NC(=O)CCCC(=O)OCC(F)(F)C(F)F)cc1,12,2,-14,15,7,-7,.,.
